Laboratory results published in the supplement of paper PMC11577813, “Eurasian spruce bark beetle detects lanierone using a highly expressed specialist odorant receptor, present in several functional sensillum types” (BMC Biology, 2024).
± gives the standard deviation of the averaged measurements.

Tests used:
[1] = test system: (+)-isopinocamphone A-neuron OSN class; test: net action potential response of A-neuron (blank-subtracted) (spikes/s (Hz)); higher = stronger excitation; settings: 10 µg on filter paper; neuron: A neuron (large spike amplitude)
Method in brief: (§1)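 A humidified, charcoal-filtered airstream of 1.8 L/min passed over one fixed antenna of a live lab-reared adult Ips typographus during single sensillum recording with tungsten electrodes. Stimuli were 0.5 s pulses at 0.3 L/min from a pipette holding filter paper with 10 μg of compound in paraffin oil. Firing of the large-amplitude A-neuron or small-amplitude B-neuron was taken as a spike rate after pre-stimulus subtraction in AutoSpike, conversion to spikes/s, blank subtraction and averaging across sensilla. The windows were 0.5 s long, with 1–4 sensilla.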

[2] = test system: (+)-trans-4-thujanol A-neuron OSN class; test: as above; settings: 10 µg on filter paper; neuron: A neuron (large spike amplitude)
Method in brief: as §1

[3] = test system: (5S,7S)-trans-conophthorin A-neuron OSN class; test: as above; settings: 10 µg on filter paper; neuron: A neuron (large spike amplitude)
Method in brief: as §1

[4] = test system: myrcene A-neuron OSN class; test: as above; settings: 10 µg on filter paper; neuron: A neuron (large spike amplitude)
Method in brief: as §1

[5] = test system: p-cymene A-neuron OSN class; test: as above; settings: 10 µg on filter paper; neuron: A neuron (large spike amplitude)
Method in brief: as §1

[6] = test system: lanierone-responsive B-neuron OSN class (ItypOR36); test: net action potential response of lanierone B-neuron (blank-subtracted) (spikes/s (Hz)); higher = stronger excitation; settings: 10 µg on filter paper, neuron: B neuron (small spike amplitude)
Method in brief: as §1

[7] = test system: ipsdienol A-neuron OSN class; test: net action potential response of A-neuron (blank-subtracted) (spikes/s (Hz)); higher = stronger excitation; settings: 10 µg on filter paper; neuron: A neuron (large spike amplitude)
Method in brief: as §1

[8] = co-localized A-neuron class: (4S)-cis-verbenol
[9] = co-localized A-neuron class: (5S,7S)-trans-conophthorin
[10] = co-localized A-neuron class: (+)-isopinocamphone
[11] = co-localized A-neuron class: (+)-trans-4-thujanol
[12] = co-localized A-neuron class: ipsdienol
[13] = co-localized A-neuron class: myrcene
[14] = co-localized A-neuron class: p-cymene

| SMILES | net action potential response [1] | net action potential response [2] | net action potential response [3] | net action potential response [4] | net action potential response [5] | net action potential response [6, 8] | net action potential response [6, 9] | net action potential response [6, 10] | net action potential response [6, 11] | net action potential response [6, 12] | net action potential response [6, 13] | net action potential response [6, 14] | net action potential response [7] |
| --- | --- | --- | --- | --- | --- | --- | --- | --- | --- | --- | --- | --- | --- |
| CCC/C=C/C=O [(E)-hex-2-enal] | -3.33 ± 2.3 | 1 ± 5.8 | 4.67 ± 4.2 | 2 | 3 ± 1.4 | -2.67 ± 18 | 0 ± 2 | -2.67 ± 3.1 | -1.5 ± 3.4 | 0.667 ± 1.1 | -6 | -2 ± 8.5 | – |
| COc1ccc(C)cc1 [4-Methyl anisole] | 7.33 ± 4.6 | 6.5 ± 3.4 | 2 ± 2 | -4 | 44 ± 12 | -1.33 ± 8.3 | 2 ± 3.5 | 2.67 ± 1.1 | -2 ± 6.7 | 0.667 ± 10 | -8 | -2.67 ± 3.1 | – |
| CC1=CCC2C(C1)C2(C)C (single isomer, unassigned; (+)) [(+)-3-Carene] | 2 ± 5.3 | 7.5 ± 6.8 | 6.67 ± 4.6 | 12 | 50.7 ± 18 | 1.33 ± 13 | 3.33 ± 2.3 | -2.67 ± 5 | -2.5 ± 2.5 | -1.33 ± 4.2 | -2 | -3.33 ± 4.2 | – |
| C=C1CCC2(C(C)C)CC12 (racemic) [(±)-Sabinene] | 0.667 ± 3.1 | 6.5 ± 5.5 | 0.667 ± 3.1 | 34 | 1.33 ± 6.4 | 0.667 ± 6.4 | -1.33 ± 1.1 | -1.33 ± 2.3 | 0.5 ± 1.9 | 1.33 ± 9.2 | -4 | -4 ± 5.3 | 3.33 ± 2.3 |
| C[C@@H]1C(=O)C[C@H]2C[C@@H]1C2(C)C [(+)-Isopinocamphone] | 172 ± 28 | -2 ± 5.9 | 1.33 ± 1.1 | -4 | -3.33 ± 2.3 | -0.667 ± 17 | 1.33 ± 5 | -5.33 ± 3.1 | 1 ± 2.6 | -2 ± 2 | -2 | -0.667 ± 3.1 | – |
| CC/C=C/CCO | 8.67 ± 14 | 27.5 ± 23 | -2 ± 2 | -4 | 0.667 ± 3.1 | 2 ± 4 | -5.33 ± 6.1 | -2 ± 5.3 | -0.5 ± 6.6 | 0 ± 4 | -2 | -0.667 ± 3.1 | – |
| C=C(C)C1CC=C(C)C(=O)C1 (racemic) [(±)-Carvone] | -1.33 ± 1.1 | 1 ± 2.6 | 1 ± 3.5 | 0 | 30 ± 22 | – | – | – | – | – | – | – | 0 ± 3.5 |
| CC1=CCC(C(C)C)=CC1 [γ-Terpinene] | -0.667 ± 3.1 | -1 ± 4.2 | 3 ± 4.8 | 6 | 117 ± 49 | -2 ± 5.3 | 0.5 ± 6 | -0.667 ± 6.1 | -0.5 ± 1.9 | 0 ± 6 | -6 | -4 ± 3.5 | – |
| C=CC(C)(C)O [2-Methyl-3-buten-2-ol] | 0.667 ± 1.1 | 7 ± 11 | 3.33 ± 4.2 | -8 | 1 ± 1.4 | -4.67 ± 5 | -4.67 ± 7 | 2 ± 2 | -3.5 ± 7.2 | 3.33 ± 11 | 4 | -6 ± 2.8 | – |
| OCCc1ccccc1 [2-Phenylethanol] | 7.33 ± 3.1 | 3.5 ± 4.7 | 0 ± 1.6 | 0 | 2.67 ± 3.1 | – | – | – | – | – | – | – | – |
| c1ccc2c(c1)CCO2 [2,3-Dihydrobenzofuran] | 2 ± 2 | -1.5 ± 1.9 | 1.33 ± 3.1 | -6 | 6.67 ± 5.8 | – | – | – | – | – | – | – | – |
| C=CC(=C)C[C@@H](O)CC(C)C (racemic) [(±)-Ipsenol] | -1.33 ± 5 | 2 ± 2.8 | -1.33 ± 6.1 | -2 | -4 | -1.33 ± 5 | 0 ± 5.3 | 0 ± 3.5 | 0.5 ± 1.9 | -5.33 ± 2.3 | -4 | -8 ± 5.7 | – |
| CCCCCC(O)CC (racemic) [(±)-3-Octanol] | 10 ± 10 | 57.5 ± 45 | 13 ± 10 | 6 | 3.33 ± 2.3 | – | – | – | – | – | – | – | – |
| C=Cc1ccccc1 [Styrene] | 5.33 ± 6.1 | 8.5 ± 18 | 6 ± 7.2 | -2 | 18.7 ± 15 | -6 ± 8.7 | -1.33 ± 1.1 | -4.67 ± 4.6 | -0.5 ± 6.6 | -1.33 ± 4.6 | 4 | -6 ± 2.8 | – |
| CC12CCC(CC1=O)C2(C)C (racemic) [(±)-Camphor] | 125 ± 40 | 2 ± 5.7 | 5.33 ± 7 | -6 | 6.67 ± 16 | -2.67 ± 3.1 | 0 | -6.67 ± 2.3 | -1.5 ± 1 | -2.67 ± 6.1 | -2 | 1 ± 1.4 | – |
| CC12CCC(CC1)C(C)(C)O2 [1,8-Cineole] | -2.67 ± 2.3 | 1 ± 3.8 | 2.67 ± 10 | 8 | 13.3 ± 11 | – | – | – | – | – | – | – | 0 ± 5.3 |

| SMILES | net action potential response [1] | net action potential response [2] | net action potential response [3] | net action potential response [4] | net action potential response [5] | net action potential response [6, 8] | net action potential response [6, 9] | net action potential response [6, 10] | net action potential response [6, 11] | net action potential response [6, 12] | net action potential response [6, 13] | net action potential response [6, 14] | net action potential response [7] |
| --- | --- | --- | --- | --- | --- | --- | --- | --- | --- | --- | --- | --- | --- |
| CC[C@H]1O[C@]2(C)CCC[C@H]1O2 (racemic) [(±)-exo-Brevicomin] | -0.667 ± 4.2 | 2.5 ± 2.5 | 173 ± 40 | 6 | 0 ± 2 | – | – | – | – | – | – | – | – |
| CC1=CCC(=C(C)C)CC1 [Terpinolene] | 3.33 ± 5.8 | 0.5 ± 5.5 | 4 ± 6.9 | 2 | 20 ± 16 | – | – | – | – | – | – | – | – |
| C=Cc1ccc(OC)cc1 [4-Vinyl anisole] | -0.667 ± 4.2 | 1.5 ± 3.4 | -1.33 ± 3.1 | -2 | 15.3 ± 14 | – | – | – | – | – | – | – | – |
| CC(=O)OC/C=C(\C)CCC=C(C)C [Geranyl acetate] | 0.667 ± 7 | 0 | 2 ± 7.2 | -4 | 1 ± 1.4 | -2.67 ± 7.6 | -2 ± 9.2 | -0.667 ± 2.3 | -2 ± 4.3 | -2 ± 5.3 | 0 | -2 ± 5.7 | – |
| CC(=O)OCCc1ccccc1 [2-Phenethyl acetate] | 0.667 ± 3.1 | 2.5 ± 4.1 | 2 ± 2 | 8 | -1.33 ± 4.6 | – | – | – | – | – | – | – | -3.33 ± 4.2 |
| C=CCc1ccc(OC)c(OC)c1 [Eugenol methyl ether] | -0.667 ± 5.8 | 0 ± 1.6 | 4 ± 2.3 | 0 | 4.67 ± 5 | – | – | – | – | – | – | – | 1.33 ± 1.1 |
| CCC1CCC2(CCCO2)O1 (racemic) [(±)-Chalcogran] | -3.33 ± 1.1 | 9 ± 10 | 175 ± 15 | 2 | 0.667 ± 3.1 | – | – | – | – | – | – | – | – |
| CCCCCC=O [Hexanal] | 4.67 ± 3.1 | 0.5 ± 4.4 | 2.67 ± 7.6 | 4 | 2 ± 3.5 | – | – | – | – | – | – | – | 0.667 ± 2.3 |
| CC(C)=CCC/C(C)=C/C=O [Citral (E/Z mix)] | 0.667 ± 5 | 0.5 ± 1.9 | 2 ± 7.2 | 2 | -2 ± 2 | – | – | – | – | – | – | – | – |
| C[C@H]1C(=O)C[C@H]2C[C@@H]1C2(C)C [(-)-Pinocamphone] | 119 ± 57 | -0.5 ± 1.9 | 2 ± 2 | 0 | 3.33 ± 3.1 | -2 ± 2 | -4 ± 8.7 | -1.33 ± 1.1 | 1 ± 3.8 | 0 ± 6 | 4 | -2 ± 3.5 | – |
| CC(C)[C@@]12CC[C@@](C)(O)[C@@H]1C2 [(+)-trans-4-Thujanol] | 11.3 ± 16 | 133 ± 37 | -1 ± 1.1 | -4 | 37.3 ± 13 | – | – | – | – | – | – | – | – |
| C=C1CCC2CC1C2(C)C (stereo not drawn) [(-)-β-Pinene] | 8 ± 7.2 | 1 ± 1.1 | 2 ± 6 | 18 | 0.667 ± 4.6 | – | – | – | – | – | – | – | – |
| Cc1ccc(C(C)C)cc1 [p-Cymene] | -0.667 ± 2.3 | 0.5 ± 5.3 | 3.5 ± 3.4 | 0 | 146 ± 65 | – | – | – | – | – | – | – | 2 ± 3.5 |
| C=CC(O)CCCCC (racemic) [(±)-1-Octen-3-ol] | -4.67 ± 1.1 | 33 ± 24 | 1.5 ± 2.5 | 2 | 1.33 ± 1.1 | – | – | – | – | – | – | – | – |
| CC1=CCC2CC1C2(C)C (stereo not drawn) [(+)-α-Pinene] | 3.33 ± 3.1 | 2.5 ± 3 | -1.5 ± 6.8 | 4 | 2.67 ± 1.1 | 0 ± 12 | -0.5 ± 4.7 | 0.667 ± 5.8 | 2 ± 2.8 | -4 ± 4 | -4 | 1.33 ± 7 | – |
| C=CC(=C)CCC=C(C)C [Myrcene] | -2 ± 2 | 0.5 ± 3 | 2 ± 10 | 128 | 3.33 ± 2.3 | – | – | – | – | – | – | – | -2 ± 3.5 |
